Activity calls are given as the source filed them.
How the values were obtained:
[1] = small molecules captured by biotinylated probe aFSTL3 – biochemical, small-molecule microarray, fluorescence 635/667, stem cell growth factor project, primary screen (AID 1064); conditions: higher = more signal;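 note: measures binding of the biotinylated anti-FSTL3 antibody to printed compounds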
[2] = binders from COS7 lysate, DM2A8 probe, primary screen, torsin A project, cell lysate, small-molecule microarray, fluorescence 635/667 (AID 1065); conditions: higher = more signal, COS7 lysate expressing mutant human TOR1A
[3] = small molecules captured by biotinylated probe aFGF2 – biochemical, small-molecule microarray, fluorescence 635/667, stem cell growth factor project, primary screen (AID 1067); conditions: higher = more signal;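 note: measures binding of biotinylated aFGF2 protein to printed compounds on slides; z-score merges feature fluorescence and signal-to-noise across triplicate slides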
[4] = small molecules captured by biotinylated probe aFGF10 – biochemical, small-molecule microarray, fluorescence 635/667, stem cell growth factor project, primary screen (AID 1071); conditions: higher = more signal;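 note: score merges 667 nm spot intensity and signal to noise from triplicate slides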
[5] = molecular target: Neurogenic locus notch homolog protein 2 (Homo sapiens) (UniProt Q04721); experiment: small molecules binding Notch2 protein – biochemical, small-molecule microarray, 635 nm fluorescence, stem cell growth factors, primary screen (AID 1073); conditions: higher = more signal
[6] = molecular target: Pro-neuregulin-1, membrane-bound isoform (Homo sapiens) (UniProt Q02297); experiment: small molecules binding neuregulin-1 protein – biochemical, small-molecule microarray, fluorescence 635/667, psychiatric disease protein project, primary screen (AID 1075); conditions: NRG1 binding, 635 nm fluorescence, higher = more signal;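 note: score combines 667 nm spot fluorescence with signal to noise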
Pro-neuregulin-1, membrane-bound isoform (Homo sapiens), sequence (Q02297 whole entry, looked up, the tested form may be a part, canonical isoform): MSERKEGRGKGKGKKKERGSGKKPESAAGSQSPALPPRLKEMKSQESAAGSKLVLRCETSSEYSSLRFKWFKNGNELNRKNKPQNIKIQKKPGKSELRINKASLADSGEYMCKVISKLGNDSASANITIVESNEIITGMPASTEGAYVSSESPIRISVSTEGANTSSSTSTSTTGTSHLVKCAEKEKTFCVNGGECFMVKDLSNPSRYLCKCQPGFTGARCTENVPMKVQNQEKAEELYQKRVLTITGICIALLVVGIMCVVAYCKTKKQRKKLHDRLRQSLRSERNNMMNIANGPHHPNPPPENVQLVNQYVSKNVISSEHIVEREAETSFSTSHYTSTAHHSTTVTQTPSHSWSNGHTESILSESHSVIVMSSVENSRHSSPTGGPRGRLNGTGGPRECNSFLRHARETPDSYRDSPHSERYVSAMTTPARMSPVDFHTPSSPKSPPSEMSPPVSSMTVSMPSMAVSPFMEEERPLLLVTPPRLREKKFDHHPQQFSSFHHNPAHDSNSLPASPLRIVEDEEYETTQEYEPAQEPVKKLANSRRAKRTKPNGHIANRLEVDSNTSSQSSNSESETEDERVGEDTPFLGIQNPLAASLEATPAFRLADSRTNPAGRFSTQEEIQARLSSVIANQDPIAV

[7] = system: Neuregulin-1 EGF-like domain; experiment: small molecules binding NRG1 EGF domain – biochemical, small-molecule microarray, 635 nm fluorescence, primary screen (AID 1081); conditions: higher = more signal;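 note: binding of the protein to compounds printed on small-molecule microarray slides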
[8] = FRG1 expression reporter modulators in myotubes – cell-based, C2C12 myotubes, firefly/Renilla luciferase, luminescence, FRG1 inhibition for FSHD, primary screen (AID 1084); conditions: FRG1 promoter luciferase, higher = more signal, called active from +8 up or from −8 down
[9] = small molecules captured by biotinylated probe aFST – biochemical, small-molecule microarray, fluorescence 635/667, stem cell growth factor project, primary screen (AID 1086); conditions: higher = more signal;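 note: score merges 667 nm fluorescence with signal-to-noise of each printed compound spot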
[10] = binders of probe aHhip on microarray, primary screen, stem cell growth factor project, biochemical, small-molecule microarray, fluorescence 635/667 (AID 1087); conditions: higher = more signal;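 note: score merges spot fluorescence at 667nm with spot signal to noise ratio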
[11] = system: PRMT1 (protein arginine N-methyltransferase 1); experiment: small molecules binding arginine methyltransferase PRMT1 – biochemical, small-molecule microarray, 635 nm fluorescence, primary screen (AID 1088); conditions: higher = more signal;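 note: binding of Prmt1 protein to compounds spotted on small-molecule microarray slides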
[12] = growth effects on S. cerevisiae YJM789 – YJM789 clinical isolate, OD600, 24 h, basal, primary screen (AID 1089); conditions: higher = more signal, called active from +8 up or from −8 down;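 note: growth of clinical yeast isolate S. cerevisiae YJM 789 seeded 1000 cells per well; test concentration not given here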
[13] = S. pombe growth modifiers, basal conditions – strain 972, OD600, 24 h, no modulator, primary screen (AID 1090);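 note: basal condition with compound alone and no growth modifier present; test concentration not given here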; conditions: S. pombe 972 growth, higher = more signal, called active from +8 up or from −8 down
[14] = budding yeast growth modifiers under rapamycin – strain BY4716, OD600, 96 h, primary screen (AID 1091); note: test concentration not given here; conditions: S. cerevisiae BY4716 + rapamycin, higher = more signal, called active from +8 up or from −8 down
[15] = molecular target: Torsin-1A-interacting protein 2 (Homo sapiens) (UniProt Q8NFQ8); experiment: small molecules binding lysate-expressed LULL1 – cell lysate, human LULL1 lysate, 635/667 nm fluorescence, primary screen (AID 1092); conditions: small-molecule microarray, hLULL1 lysate binding, 635 nm fluorescence; higher = more signal;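 note: probe is lysate of COS7 cells overexpressing human LULL1; score merges per-feature 667 nm fluorescence with signal-to-noise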
Torsin-1A-interacting protein 2 (Homo sapiens), sequence (Q8NFQ8 whole entry, looked up): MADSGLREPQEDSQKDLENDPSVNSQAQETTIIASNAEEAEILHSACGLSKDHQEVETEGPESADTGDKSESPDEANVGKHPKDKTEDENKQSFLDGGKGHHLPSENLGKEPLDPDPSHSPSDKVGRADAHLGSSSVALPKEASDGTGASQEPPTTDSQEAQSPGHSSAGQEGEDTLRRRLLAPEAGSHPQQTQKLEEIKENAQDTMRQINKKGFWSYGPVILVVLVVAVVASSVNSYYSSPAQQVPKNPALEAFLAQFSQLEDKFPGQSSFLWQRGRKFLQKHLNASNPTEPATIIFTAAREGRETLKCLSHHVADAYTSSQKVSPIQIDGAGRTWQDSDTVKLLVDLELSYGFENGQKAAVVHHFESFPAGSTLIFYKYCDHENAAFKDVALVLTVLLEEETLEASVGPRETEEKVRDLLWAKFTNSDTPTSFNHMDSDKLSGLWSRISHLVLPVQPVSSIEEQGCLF

[16] = optical density change of DRC41 E. coli – strain DRC41, OD650, 24 h, E. coli filamentation project, primary screen (AID 1093);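 note: MC1000 strain lacking acrAB efflux and sulA so SOS filamentation is blocked; test concentration not given here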; conditions: E. coli DRC41 growth, higher = more signal, called active from +8 up or from −8 down
[17] = probe aLefty2 binding to arrayed compounds – biochemical, biotinylated probe, 635/667 nm fluorescence, primary screen (AID 1094); conditions: small-molecule microarray, higher = more signal;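 note: score merges spot fluorescence near 667 nm with spot signal-to-noise ratio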
[18] = system: Noggin (protein binding on small-molecule microarray); experiment: small molecules binding Noggin protein – biochemical, 635/667 nm fluorescence, primary screen (AID 1095); conditions: 635 nm fluorescence, higher = more signal;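 note: score merges 667 nm feature fluorescence with signal to noise over triplicate slides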
[19] = molecular target: Neurogenic locus notch homolog protein 3 (Homo sapiens) (UniProt Q9UM47); experiment: small molecules binding NOTCH3 protein – biochemical, 635/667 nm fluorescence, primary screen (AID 1096); conditions: small-molecule microarray, 635 nm fluorescence, higher = more signal
Neurogenic locus notch homolog protein 3 (Homo sapiens), sequence (Q9UM47 whole entry, looked up): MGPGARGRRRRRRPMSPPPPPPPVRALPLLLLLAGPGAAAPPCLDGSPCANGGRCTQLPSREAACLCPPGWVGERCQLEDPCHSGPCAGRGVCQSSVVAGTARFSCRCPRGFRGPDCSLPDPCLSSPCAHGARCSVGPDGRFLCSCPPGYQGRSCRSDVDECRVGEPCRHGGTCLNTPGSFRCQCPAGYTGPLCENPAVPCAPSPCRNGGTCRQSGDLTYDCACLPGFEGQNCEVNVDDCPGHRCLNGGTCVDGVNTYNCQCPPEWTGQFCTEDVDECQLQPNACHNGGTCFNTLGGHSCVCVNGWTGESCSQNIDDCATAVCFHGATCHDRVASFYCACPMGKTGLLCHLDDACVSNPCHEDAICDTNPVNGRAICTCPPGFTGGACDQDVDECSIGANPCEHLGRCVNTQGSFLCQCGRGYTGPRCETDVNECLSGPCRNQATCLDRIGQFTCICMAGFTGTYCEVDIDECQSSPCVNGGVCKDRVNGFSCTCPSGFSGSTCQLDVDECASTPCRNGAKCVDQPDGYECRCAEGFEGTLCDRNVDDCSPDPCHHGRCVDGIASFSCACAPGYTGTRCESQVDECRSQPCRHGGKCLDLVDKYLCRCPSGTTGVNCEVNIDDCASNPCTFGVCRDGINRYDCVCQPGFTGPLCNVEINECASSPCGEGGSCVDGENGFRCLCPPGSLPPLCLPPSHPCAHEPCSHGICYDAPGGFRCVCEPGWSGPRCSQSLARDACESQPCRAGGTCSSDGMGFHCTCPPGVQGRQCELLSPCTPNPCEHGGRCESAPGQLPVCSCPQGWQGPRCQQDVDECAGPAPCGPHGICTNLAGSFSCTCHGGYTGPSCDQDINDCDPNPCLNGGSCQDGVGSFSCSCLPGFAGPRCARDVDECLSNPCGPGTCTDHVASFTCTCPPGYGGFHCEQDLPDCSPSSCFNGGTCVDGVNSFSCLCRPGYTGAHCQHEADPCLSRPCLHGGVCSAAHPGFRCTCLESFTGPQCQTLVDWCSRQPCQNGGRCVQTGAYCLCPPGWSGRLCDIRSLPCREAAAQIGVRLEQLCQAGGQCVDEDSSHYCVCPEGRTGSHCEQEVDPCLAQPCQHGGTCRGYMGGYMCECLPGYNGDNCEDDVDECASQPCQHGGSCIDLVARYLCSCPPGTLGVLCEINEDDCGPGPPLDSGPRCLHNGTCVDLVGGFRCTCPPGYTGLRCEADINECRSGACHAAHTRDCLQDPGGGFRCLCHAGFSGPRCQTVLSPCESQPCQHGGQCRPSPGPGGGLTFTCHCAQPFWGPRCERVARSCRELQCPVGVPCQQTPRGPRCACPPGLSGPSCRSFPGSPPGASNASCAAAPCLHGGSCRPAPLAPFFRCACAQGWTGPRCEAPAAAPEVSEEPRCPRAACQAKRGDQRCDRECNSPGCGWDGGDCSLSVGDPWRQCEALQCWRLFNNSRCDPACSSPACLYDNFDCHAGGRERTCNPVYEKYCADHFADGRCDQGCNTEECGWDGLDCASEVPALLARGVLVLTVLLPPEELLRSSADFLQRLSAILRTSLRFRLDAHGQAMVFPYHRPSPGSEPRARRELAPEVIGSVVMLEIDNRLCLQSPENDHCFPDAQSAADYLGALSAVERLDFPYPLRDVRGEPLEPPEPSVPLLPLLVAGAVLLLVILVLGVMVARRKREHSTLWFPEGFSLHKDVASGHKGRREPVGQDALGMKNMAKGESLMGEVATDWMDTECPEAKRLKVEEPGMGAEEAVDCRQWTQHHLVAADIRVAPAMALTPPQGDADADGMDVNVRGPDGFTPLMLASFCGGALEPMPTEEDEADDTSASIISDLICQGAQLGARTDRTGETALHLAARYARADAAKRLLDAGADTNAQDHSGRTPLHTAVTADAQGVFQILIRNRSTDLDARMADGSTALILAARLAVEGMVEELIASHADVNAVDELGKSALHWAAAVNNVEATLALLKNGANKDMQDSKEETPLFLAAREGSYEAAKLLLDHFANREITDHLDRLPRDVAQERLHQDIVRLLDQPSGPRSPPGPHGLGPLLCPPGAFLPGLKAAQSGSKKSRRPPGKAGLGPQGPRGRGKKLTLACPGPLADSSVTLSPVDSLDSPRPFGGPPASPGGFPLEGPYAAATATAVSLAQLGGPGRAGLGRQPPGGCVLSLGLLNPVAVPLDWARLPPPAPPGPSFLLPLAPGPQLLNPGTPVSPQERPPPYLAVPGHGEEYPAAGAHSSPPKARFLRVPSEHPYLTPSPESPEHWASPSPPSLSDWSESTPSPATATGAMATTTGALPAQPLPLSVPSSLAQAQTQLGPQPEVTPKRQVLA

[20] = probe aEGFR binding to arrayed compounds – biochemical, biotinylated probe, 635/667 nm fluorescence, primary screen (AID 1097); conditions: small-molecule microarray, higher = more signal;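 note: probe is a biotinylated anti-EGFR antibody binding compounds printed on slides; score combines fluorescence near 667 nm and signal to noise of each spot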

SMILES	composite z-score [1]	composite z-score [2]	composite z-score [3]	composite z-score [4]	composite z-score [5]	composite z-score [6]	composite z-score [7]	z-score [8]	composite z-score [9]	composite z-score [10]	composite z-score [11]	z-score [12]	z-score [13]	z-score [14]	composite z-score [15]	z-score [16]	composite z-score [17]	composite z-score [18]	composite z-score [19]	composite z-score [20]
COc1cc2c(cc1OC)CN(C(=O)[C@@H]1[C@H]3C(=O)O[C@H](c4ccccc4)[C@H](c4ccccc4)N3[C@H](c3ccc(OCCO)cc3)[C@@]13C(=O)Nc1ccc(C#CC4(O)CCCCCC4)cc13)CC2	-0.543	0.416	0.0246	1.15	1.14	1.67	1.15	-0.921 (inactive)	0.528	-0.6	1.54	0.972 (inactive)	0.888 (inactive)	5.25 (inactive)	3.19	2.32 (inactive)	-0.438	1.47	1.08	-0.244
C=CCOC(=O)[C@H]1[C@@H]2C(=O)O[C@@H](c3ccccc3)[C@@H](c3ccccc3)N2[C@@H](c2ccc(OCCOC(=O)[C@H]3C[C@H]4C(=O)N[C@@H](CC(C)C)C(=O)N4[C@H]3c3cccc(OCCO)c3)cc2)[C@]12C(=O)Nc1ccc(I)cc12	-0.475	0.178	-0.0442	0.823	0.919	-0.403	1.17	0.842 (inactive)	0.157	0.0373	1.48	0.219 (inactive)	0.46 (inactive)	2.8 (inactive)	2.76	-0.266 (inactive)	-0.0416	0.972	0.97	0.0436
CN(C)CCCNC(=O)[C@@]1(C)c2ccccc2C(=O)N(Cc2ccccc2)[C@H]1c1ccc(CO)cc1	1.2	-0.333	-0.116	-0.305	-0.675	1.62	0.562	-0.839 (inactive)	-0.0584	-0.0074	0.988	-0.466 (inactive)	-0.505 (inactive)	-0.577 (inactive)	2.82	1.16 (inactive)	0.151	0.0474	-0.652	-0.0639
COCCOC(=O)N1C(=O)[C@@]2(c3cc(C#CC4=CCCCC4)ccc31)[C@H](c1ccc(O)cc1)N1[C@H](c3ccccc3)[C@H](c3ccccc3)OC(=O)[C@H]1[C@@H]2C(=O)N1CCN(c2ncccn2)CC1	0.875	-0.0653	-0.141	-0.164	-1.58	0.576	-0.0176	0.214 (inactive)	-0.841	-0.277	0.234	0.358 (inactive)	0.371 (inactive)	0.58 (inactive)	-0.142	-0.737 (inactive)	-0.192	-1.1	-0.756	-0.348
COC(=O)C(CC#Cc1ccc2c(c1)[C@]1(C(=O)N2)[C@H](C(=O)N2CCN(c3ncccn3)CC2)[C@H]2C(=O)O[C@H](c3ccccc3)[C@H](c3ccccc3)N2[C@@H]1c1ccc(OCCO)cc1)C(=O)OC	-0.448	1.21	-0.0768	0.554	1.16	1.67	1.26	1.97 (inactive)	0.38	-0.0296	1.53	3.19 (inactive)	2.13 (inactive)	5.67 (inactive)	2.76	0.54 (inactive)	0.0008	1.3	1.02	-0.0177
CC(C)N1CC=CC23O[C@@H]4C=CCOC(=O)[C@@H]4[C@H]2C(=O)N(CCCO)[C@@H]3C1=O (stereo not given in full)	0.645	1.64	-0.188	0.425	-0.671	1.57	1.58	-0.385 (inactive)	-0.436	-0.16	0.943	-1.46 (inactive)	-2.28 (inactive)	-1.58 (inactive)	2.41	2.67 (inactive)	-0.178	0.927	-0.145	-0.178
C=CCC(OC(C)=O)[C@@H]1[C@@H](N(Cc2cc3ccccc3o2)C(=O)c2ccc(C)cc2)c2cc(OCCCO)ccc2N1C(=O)Cc1ccc(OC)cc1 (stereo not given in full)	-0.18	0.0811	-0.0878	-0.0177	0.0335	-0.433	-0.0742	0.443 (inactive)	0.277	-0.0645	0.23	0.0303 (inactive)	-0.841 (inactive)	-0.131 (inactive)	0.692	1.21 (inactive)	0.0761	-0.0512	0.233	-0.15
COC(=O)[C@@]1(Cc2ccc(OC)cc2)[C@H]2c3cc(C(=O)N(C)C)n(CCO)c3C[C@H]2CN1C(=O)c1ccccc1	0.494	2.56	0.152	-0.359	0.993	2.13	-0.139	1.63 (inactive)	0.871	0.0365	-1.15	-0.809 (inactive)	0.142 (inactive)	-0.14 (inactive)	1.96	-0.285 (inactive)	0.333	-1.13	-0.175	-0.0521
C=CCNC(=O)[C@@H]1[C@H]2C(=O)O[C@H](c3ccccc3)[C@H](c3ccccc3)N2[C@H](c2ccc(O)cc2)[C@@]12C(=O)N(C(=O)OCCOC)c1ccc(C#CC3(O)CCCCCC3)cc12	0.564	-0.548	-0.176	-1.52	-2.26	-0.712	-0.895	-0.659 (inactive)	-1.19	-0.312	-0.14	-0.857 (inactive)	0.183 (inactive)	-0.26 (inactive)	-1.28	1.23 (inactive)	0.143	-0.669	-0.904	-0.305
